This is a sample that favours compounds with a hit; in the whole collection about 4.8% have one here.
AI-2 QS modul: Vibrio harveyi AI-2 quorum sensing modulation; Vibrio harveyi JMH597 AI-2 luminescence/OD600 ratio, 9 h; active compounds read low; strain lacks LuxN and CqsS sensors; 0 = neutral-control median; activity change, % at 7.5 µM; 300,000 tested, 0.4% active; in the data active means activity change below about -75%, passing the limit was not always enough;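 further: luminescence divided by OD600 gain over 9 h not by final OD600 alone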
ALR H2O2 inh: inhibitors of human sulfhydryl oxidase ALR; P55789; purified ALR, DTT oxidation, H2O2 HRP-luminol luminescence; inhibition, % (test concentration not listed); 290,000 tested, 3.8% active;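 active means mean replicate inhibition above about 79%, with every replicate also reaching it, limit read from the data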
Target sequence (P55789 whole entry, looked up): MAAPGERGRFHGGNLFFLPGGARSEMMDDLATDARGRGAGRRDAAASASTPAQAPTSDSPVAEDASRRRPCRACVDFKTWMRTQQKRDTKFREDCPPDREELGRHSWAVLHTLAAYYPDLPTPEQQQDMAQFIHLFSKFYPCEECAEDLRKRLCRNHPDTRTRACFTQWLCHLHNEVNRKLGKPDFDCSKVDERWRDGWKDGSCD
Mot1-301 SUMO: inhibitors of SUMOylation pathway: yeast Mot1-301 growth rescue | S. cerevisiae Mot1-301 growth rescue, ATP luminescence, 38.5C; percent above DMSO median, 100 means doubled | growth rescue, % at 18.8 µM | 320,000 tested, 1% active;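 active means every valid replicate shows activation above 250% relative to neutral control wells; inactive means the rest, any valid replicate at or below 250%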;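 further: OY570 slx delta 5 strain wells were the positive control but not used for scaling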
HIF act: HIF pathway transcriptional activation; U2OS HRE-luciferase reporter, luminescence; normalized: DMSO 0%, desferrioxamine 100%; AID 1910; activation, % at 7.5 µM (by protocol); 300,000 tested, 0.32% active;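 active means mean activation of at least 10% of the iron chelator positive control signal, with at least half of replicates also reaching 10%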
Yeast Mot1 SUMO: SUMO pathway inhibitors in yeast Mot1-301 growth. growth activity, percent, % at 42 µM. 2,300 tested, under 10 active. S. cerevisiae Mot1-301 galactose growth, ATP luminescence, 24 h; -100 = growth of slx-deleted rescue strain. shares compounds with Mot1-301 SUMO;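 active means Signal drops as the depositor expects, and the fitted half-maximal dose is no more than ten times the top valid tested dose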;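 further: more negative values mean stronger growth rescue toward the control strain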
* marks the source's active call; other numbers are inactive results.

Screening CCOC(=O)COc1nc(-c2ccco2)cc(-c2ccco2)c1C#N returned AI-2 QS modul 3, ALR H2O2 inh 43, Mot1-301 SUMO -9 and HIF act 0.
Cn1c2ccccc2c2cc(/C=N/NC(=O)c3cc(O)cc(O)c3)ccc21 was read as AI-2 QS modul 23, ALR H2O2 inh 2, Mot1-301 SUMO 1 and HIF act 0.
Screening O=C(CC1CCCC1)N1CCN(S(=O)(=O)c2ccc(F)cc2)CC1 returned ALR H2O2 inh 8 and Mot1-301 SUMO 0.
Screening Cc1noc2ncnc(N3CCCC3)c12 returned AI-2 QS modul 16, ALR H2O2 inh 1, Mot1-301 SUMO -8 and HIF act 1.
For Cc1ccc(C)c(N2C(=O)C3C4C=CC(CC4)C3C2=O)c1 (configuration not stated) the results were AI-2 QS modul 4, ALR H2O2 inh 2, Mot1-301 SUMO 47 and HIF act -3.
`O=C(OCCCCOC(=O)c1ccccc1)c1ccccc1` gave AI-2 QS modul 13, ALR H2O2 inh -20, Mot1-301 SUMO 529*, HIF act 0 and Yeast Mot1 SUMO 0.
Screening COC(=O)c1ccc(O)cc1 returned AI-2 QS modul -5 and HIF act -18.
For O=C(Cn1sc2ccccc2c1=O)NC12CC3CC(CC(C3)C1)C2 the results were AI-2 QS modul 15, Mot1-301 SUMO 387*, HIF act 0 and Yeast Mot1 SUMO 4.
Screening NC(=O)C1CCN(C(=S)c2ccc(-c3ccc(Br)cc3)o2)CC1 returned AI-2 QS modul 25, ALR H2O2 inh -20, Mot1-301 SUMO 2 and HIF act 1.
Screening Cc1cc(OCc2n[nH]c(=S)n2-c2ccccc2)ccc1Cl returned AI-2 QS modul 16, Mot1-301 SUMO 54 and HIF act -38.
Screening N#CC(CC(=O)c1ccc(F)cc1)c1ccc2c(c1)OCO2 (configuration not stated) returned AI-2 QS modul 0, Mot1-301 SUMO 420*, HIF act 0 and Yeast Mot1 SUMO 0.
`CN(C)CCNC(=O)c1scc2c1CCCC2` gave AI-2 QS modul 21, Mot1-301 SUMO 824*, HIF act 0 and Yeast Mot1 SUMO 0.
`CCn1nccc1C(=O)Nc1ccccc1OC` gave AI-2 QS modul 12, ALR H2O2 inh -8, Mot1-301 SUMO 747*, HIF act -21 and Yeast Mot1 SUMO 0.
For COC(=O)[C@@]12CCCCN1[C@H](c1ccc(-c3cccc(Cl)c3)c(OC)c1)[C@H]1C(=O)N(C)C(=O)[C@H]12 the results were AI-2 QS modul 14, ALR H2O2 inh 3, Mot1-301 SUMO 766*, HIF act 0 and Yeast Mot1 SUMO 0.
Screening COc1cccc(/C=C/C(=O)OCC(=O)Nc2ccc(Cl)cn2)c1 returned AI-2 QS modul 20, ALR H2O2 inh -2, Mot1-301 SUMO 760*, HIF act 0 and Yeast Mot1 SUMO 0.
Brc1ccc2nc(-c3c[nH]c4ccccc34)cn2c1 was read as AI-2 QS modul 11, Mot1-301 SUMO -11 and HIF act 5.
Cc1cc2c3c(c1)C1(SCC(=O)N1c1ccc(F)cc1)C(=O)N3C(C)(C)CC2C (configuration not stated) was read as AI-2 QS modul 14, ALR H2O2 inh -4, Mot1-301 SUMO 423*, HIF act 0 and Yeast Mot1 SUMO -1.
Screening CN(CC(=O)N1CCc2[nH]c3ccc(F)cc3c2C1)CC1OCCO1 returned AI-2 QS modul 33, ALR H2O2 inh 11, Mot1-301 SUMO 736*, HIF act -16 and Yeast Mot1 SUMO 0.
For N#C/C(=C\c1ccccc1[N+](=O)[O-])C(=O)NC1CCCCC1 the results were AI-2 QS modul 14, ALR H2O2 inh 19, Mot1-301 SUMO 1 and HIF act -1.
COc1ccc(C(C)NC(=O)Nc2ccc(C(C)=O)cc2)cc1OC (configuration not stated) was read as AI-2 QS modul 4, ALR H2O2 inh -6, Mot1-301 SUMO 97 and HIF act 2.
`Cn1c(=O)[nH]c(=O)c2c1nc(Br)n2CC(O)COc1ccccc1` (configuration not stated) gave AI-2 QS modul 10, ALR H2O2 inh 9, Mot1-301 SUMO 119 and HIF act 0.
CCN(C(=O)c1ccc(Cl)c(S(=O)(=O)Nc2c(C)n(C)n(-c3ccccc3)c2=O)c1)c1ccccc1 was read as ALR H2O2 inh 3 and Mot1-301 SUMO 2.
Screening CSc1cccc(N2C(=O)C3CCCN3C2=S)c1 (configuration not stated) returned AI-2 QS modul 19, ALR H2O2 inh -4, Mot1-301 SUMO 802*, HIF act 0 and Yeast Mot1 SUMO 1.
CCc1ccc([C@@H]2CC=C(C(=O)O)[C@H](c3ccc(Cl)cc3)N2S(=O)(=O)c2ccc(C)cc2)cc1 was read as ALR H2O2 inh 8 and Mot1-301 SUMO -6.
For O=c1c2c(O)cc(O)cc2oc2ccc(O)c(O[C@@H]3O[C@H](CO)[C@@H](O)[C@H](O)[C@H]3O[C@H]3O[C@H](CO)[C@@H](O)[C@H](O)[C@H]3O)c12 the results were Mot1-301 SUMO 5.
`COCCNC(=O)C(=O)N/N=C(\C)CC(=O)Nc1cccc(C(F)(F)F)c1` gave AI-2 QS modul -6, ALR H2O2 inh 16, Mot1-301 SUMO 445*, HIF act 0 and Yeast Mot1 SUMO 0.
For COc1ccccc1CNCc1cc(OC)c(OC)c(OC)c1 the results were AI-2 QS modul 16, ALR H2O2 inh -10, Mot1-301 SUMO active, HIF act 0 and Yeast Mot1 SUMO 0.
Cc1cc(C(=O)NN)n[nH]1 was read as AI-2 QS modul 12, ALR H2O2 inh 32, Mot1-301 SUMO 590*, HIF act 0 and Yeast Mot1 SUMO 0.
For COc1ccc(NC(=O)Cn2nnc(C(=O)Nc3ccc(F)c(Cl)c3)c2N)cc1 the results were AI-2 QS modul 20, ALR H2O2 inh 2, Mot1-301 SUMO 477*, HIF act -1 and Yeast Mot1 SUMO 0.
For COC(=O)c1ccc(Cl)c(NC(=O)CN(c2ccc(OC)c(OC)c2)S(C)(=O)=O)c1 the results were AI-2 QS modul 12, ALR H2O2 inh -1, Mot1-301 SUMO 563*, HIF act 0 and Yeast Mot1 SUMO 0.
`CC1(C)C2CC=C(/C=N/NC(=S)Nc3cccnc3)C1C2` (configuration not stated) gave AI-2 QS modul 6, ALR H2O2 inh 0, Mot1-301 SUMO 745*, HIF act 1 and Yeast Mot1 SUMO 0.
O=C(CCN1CCOCC1)N1CCCC(Nc2cccc(F)c2)C1 (configuration not stated) was read as AI-2 QS modul 22, ALR H2O2 inh 26, Mot1-301 SUMO 3 and HIF act 0.
